An excerpt weighted towards active compounds, which were near 3.2% of everything screened.
Marburg entry inh – qHTS for inhibitors of binding or entry into cells for Marburg Virus; Marburg virus pseudotyped entry inhibition, cell reporter; Potency, µM (doses to about 37.8 µM), for inactives: at the highest dose activity change, negative = inhibition, hits mostly inhibitors; hit rate 1.8% among 300,000; AID 540276, 2011; calls by dose curve; tested in HEK293 cells
VACV mCherry inh – qHTS for Stage-Specific Inhibitors of Vaccinia Orthopoxvirus: mCherry Reporter Primary qHTS; Vaccinia virus mCherry reporter infection, fluorescence; hit rate 0.63% among 310,000; Potency, µM (doses to about 36.5 µM), inactives show top-dose activity change, negative = inhibition, most hits filed as inhibitors; calls by dose curve; tested in A549 cells; also: nearly all actives have a fitted effect of over 35% in size
FMDV inh – High Throughput Screening for Foot and Mouth Disease Virus Antivirals; hit rate 1.2% among 410,000; Potency, µM (highest dose often 57.9 µM), for inactives: at the highest dose activity change, negative = inhibition, usual class: inhibitors; FMDV antiviral cell-based qHTS; calls by dose curve; tested in HEK293T cells; also: read-out not given here; nearly all actives have a fitted effect of over 45% in size
LASV entry inh – qHTS for Inhibitors of binding or entry into cells for Lassa Virus; hit rate 1.2% among 300,000; AID 540256, 2011; Potency, µM (highest dose often 37.9 µM), for inactives: top-dose activity change, negative = inhibition, hits mostly inhibitors; Lassa virus pseudotype entry inhibition, cell reporter; calls by dose curve; tested in HEK293 cells; also: nearly all actives have a fitted effect of over 50% in size
Vaccinia Venus – qHTS for Stage-Specific Inhibitors of Vaccinia Orthopoxvirus: Venus Reporter Primary qHTS | Vaccinia virus Venus reporter expression, fluorescence | Potency, µM (top dose mostly 36.5 µM), inactives show top-dose activity change, negative = inhibition, hits mostly inhibitors | hit rate 0.46% among 330,000 | AID 720580, 2013; calls by dose curve; tested in A549 cells; also: nearly all actives have a fitted effect of over 30% in size
* hit, by the source's call; i = inactive; ? = inconclusive; . = no result given; ! = not confirmed by another sample; [ ] = another dose, or the depositor's remark. % is scaled to controls: 0 for no effect and ±100 for the full control effect; potency is read from the fitted curve at half-maximal effect.

SMILES	Marburg entry inh	VACV mCherry inh	FMDV inh	LASV entry inh	Vaccinia Venus
COc1ccc(CN2CCC3(CC2)c2ccccc2[C@@H](NC(=O)c2ccsc2)[C@@H]3OC)cc1O	.	-16%	2%	.	-10%
Cc1onc(-c2c(F)cccc2Cl)c1C(=O)N(C)C1CCCCC1	.	.	-24%	.	.
COc1cccc2c(=O)cc(C)n(CC(=O)Nc3ccc(C)c(C)c3)c12	?	.	?	-17%	?
CN(C)CC(C)(O)c1ccc2c(c1)CN(Cc1cn(C)c3ccccc13)CCO2 (stereo not given)	.	-12%	-12%	.	12%
CN1C2CCC1CC(OC(=O)c1cc(Cl)cc(Cl)c1)C2 (stereo not given)	7.1µM*	.	?	?	-14%
CC(/C=N/Nc1nc(C)cc(=O)[nH]1)=C\c1ccccc1	.	.	5%	.	.
CN(C(=O)Cn1cc([N+](=O)[O-])ccc1=O)C1CCCCC1	1.3µM*	-12%	-18%	9%	4%
COc1ccc(-c2csc(NC(=O)Cc3cc(OC)c(OC)c(OC)c3)n2)cc1OC	?	-23%	14µM*	.	-25%
O=C(c1ccco1)N1CCN(C(=O)c2ccc(-c3cccc(C(F)(F)F)c3)o2)CC1	?	-12%	-16%	5µM*	-8%
O=C(NCc1ccccc1)c1ccc(-c2ccccc2C(F)(F)F)o1	?	i	52%	2.3µM*	-4%
C=C(C(=O)c1ccccc1)C(CC(=O)c1ccccc1)c1ccccc1 (stereo not given)	?	13µM*	18µM*	10µM*	?
CCOC(=O)N1CCN(C(=O)Cc2ccc(Cl)cc2)CC1	12%	.	-1%	0%	-3%
CCOC(=O)C1(Cc2cccc(OC)c2)CCN(Cc2cnc(C)s2)CC1	-23%[46.1 µM]	i	?	-28%	-12%
Cc1ccc(NC(=O)c2cc(S(=O)(=O)N3CCCCC3)cs2)cc1	-29%	-28%	.	21µM*	?
Cc1cccc(C(=O)N2CCc3cc(CNC(=O)c4ccnn4C)ccc32)c1	.	i	20µM*	?	-13%
COc1cc([C@H]2C[C@H](C(F)(F)F)n3ncc(C(=O)O)c3N2)cc(OC)c1OC	-7%	.	.	.	.
CN(Cc1ccon1)C(=O)c1cnn(-c2ncc3c(n2)-c2ccccc2CCC3)c1C1CC1	.	-14%	20%	.	0%
Cc1ccc(CNC(=O)COC(=O)c2cc3c(s2)CCC(C)C3)cc1 (stereo not given)	?	-12%	1%	7.9µM*	-9%
Cc1cc(C(C)(C)C)cc(C)c1CC1=NCCN1	7.9µM*	-3%	-21%	?	-8%
O=C1c2ccccc2NC(c2ccc(-c3cccc([N+](=O)[O-])c3)o2)N1O (stereo not given)	?	13µM*	-13%	?	?
C/C(=C\c1ccccc1)C(=O)NCCN1CCOCC1	.	-14%	5%	.	1%
COc1ccc(NC(=O)CSc2nc(N)c(C(=O)Nc3ccc(N(C)C)cc3)s2)cc1	?	.	8%	-19%	?
CC(=O)Oc1c2c(c(CC=C(C)C)c3c1C(=O)C1=CC4CC5C(C)(C)OC(C/C=C(\C)C(=O)O)(C4=O)[C@]15O3)OC(C)(CCC=C(C)C)C=C2 (stereo not given in full)	.	11µM*	4µM*	.	?
Cc1cc(N2CCCC2=O)cc(C)c1S(=O)(=O)NCCOc1ccc(C(C)(C)C)cc1	?	?	?	12µM*	?
CCC1CN(C(=O)N2CCC(C(=O)N3CCN(c4cccc(C)c4C)CC3)CC2)c2ccccc2O1 (stereo not given)	.	-22%	?	-23%[46.1 µM]	-27%
SMILES	Marburg entry inh	VACV mCherry inh	FMDV inh	LASV entry inh	Vaccinia Venus
CNc1cc(Cl)c2nonc2c1[N+](=O)[O-]	?	-27%	13µM*	?	?
CC(C)COC(=O)c1ccc2[nH]c(O)c(C=Nc3ccc(S(N)(=O)=O)cc3)c2c1	.	.	.	1µM*	.
CN(C)CC/C=C1\c2ccccc2Sc2cc(F)c(Cl)cc21	14µM*	-9%	?	?	?
COc1cc(CNCCc2ccccc2)cc(Br)c1OCC(=O)Nc1ccccc1C	21µM*	.	-14%	3%	.
Cc1nn2c(NCc3ccccn3)c3c(nc2c1-c1ccccc1)CCC3	?	10µM*	?	?	?
CN(C)c1ccc(/C=C2/CCc3ccccc32)cc1	.	7%	.	.	-22%

Screening results deposited in PubChem by National Center for Advancing Translational Sciences (NCATS).
